# Sampled rows, rich in hits. Any-hit rate of the full collection: about 10%.
# RORgamma inh = qHTS for inhibitors of ROR gamma transcriptional activity. Potency, µM (titrated, usually from 53.6 µM), inactives show at the top dose activity change, negative = inhibition, most hits filed as inhibitors. 310,000 tested, 5.4% active. Drosophila S2 Gal4-RORgamma UAS-luciferase reporter, 20 h. AID 2551, 2010. Nuclear receptor ROR-gamma (Mus musculus), P51450; further: on the % scale 0 is the no-effect control and ±100 the full control effect; nearly all actives have a fitted effect of over 60% in size
# Target sequence (P51450 whole entry, looked up, the tested form may be a part): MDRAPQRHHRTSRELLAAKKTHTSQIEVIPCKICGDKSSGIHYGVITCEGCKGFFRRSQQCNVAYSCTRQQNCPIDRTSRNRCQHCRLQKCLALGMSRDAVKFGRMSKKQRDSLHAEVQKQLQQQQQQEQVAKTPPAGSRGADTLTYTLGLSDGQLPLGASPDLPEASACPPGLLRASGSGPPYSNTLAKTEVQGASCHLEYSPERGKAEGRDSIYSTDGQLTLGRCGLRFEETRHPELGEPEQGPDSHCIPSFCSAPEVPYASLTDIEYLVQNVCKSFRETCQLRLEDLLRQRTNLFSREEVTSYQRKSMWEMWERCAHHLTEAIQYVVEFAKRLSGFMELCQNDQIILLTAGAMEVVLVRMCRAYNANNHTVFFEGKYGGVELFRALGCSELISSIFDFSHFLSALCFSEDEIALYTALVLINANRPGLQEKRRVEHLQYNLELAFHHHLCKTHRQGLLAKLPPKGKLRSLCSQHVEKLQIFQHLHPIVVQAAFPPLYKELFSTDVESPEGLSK
#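 Luminescence from a UAS-regulated Photinus luciferase reporter in stably transfected Drosophila Schneider cells is measured; decreased signal marks ROR gamma inhibition. Fusion expression is induced by 700 uM copper sulfate for 20 hr.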
# KB-3-1 tox = qHTS assay for MDR1-selective chemotherapeutics: Primary screen using the parental adenocarcinoma cell KB-3-1 | KB-3-1 viability, CellTiter-Glo ATP luminescence, 72 h | Potency, µM (titrated, usually from 46.1 µM), usual class: cytotoxic | 400,000 tested, 1.4% active; further: on the % scale 0 is the no-effect control and ±100 the full control effect; nearly all actives have a fitted effect of over 60% in size
#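 Viability of parental KB-3-1 cells, measured by CellTiter-Glo luminescence, followed a 72 h incubation at 37 °C with pinned compounds in phenol-red-free DMEM containing 10% FBS.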
# Gal4-VP16 FLuc = VP16 counterscreen qHTS for inhibitors of ROR gamma transcriptional activity; Potency, µM (titrated, usually from 53.6 µM), inactives show top-dose activity, negative = inhibition, most hits filed as inhibitors; AID 2546, 2010; 310,000 tested, 3.5% active; Drosophila S2 Gal4-VP16 UAS-luciferase, luminescence, 20 h;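 further: Gal4-VP16 expression switched on by copper sulfate through the metallothionein promoter; on the % scale 0 is the no-effect control and ±100 the full control effect; nearly all actives have a fitted effect of over 50% in size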
# KB-V1 MDR tox = qHTS assay for MDR1-selective chemotherapeutics: Primary screen using the drug-selected MDR subline cells KB-V1. KB-V1 MDR cells viability, CellTiter-Glo, 72 h. Potency, µM (series often up to 46.1 µM), usual class: cytotoxic. 400,000 tested, 3.4% active; further: on the % scale 0 is the no-effect control and ±100 the full control effect; nearly all actives have a fitted effect of over 60% in size
#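 KB-V1 cells (P-gp-expressing MDR subline of KB-3-1) in phenol-red-free DMEM with 10% FBS were exposed to library compounds over a concentration series for 72 h at 37 degrees C. Viability read by CellTiter-Glo luminescence; concentration-effect curves fitted after normalization.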
# SW480 rerep = A quantitative high throughput screen for small molecules that induce DNA re-replication in SW480 colon adenocarcinoma cells. SW480 DNA re-replication, Hoechst DNA content imaging, 48 h. Potency, µM (top dose mostly 46.1 µM), inactives show at the top dose re-replication activation, most hits filed as activators. 340,000 tested, 1.8% active; further: % of control where 0% means no effect; nearly all actives have a fitted effect of over 55% in size
#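 First, 250 cells per well were seeded. Next, compound or vehicle (23 nL) was pinned in, plates sat 48 hr at 37 C. Finally Hoechst was added for 40 min before fluorescence scanning.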
# MCF10A rereplic = A quantitative high throughput screen for small molecules that induce DNA re-replication in MCF 10a normal breast cells; MCF 10A DNA re-replication, Hoechst nuclear intensity, 48 h; Potency, µM (titrated, usually from 46.1 µM), for inactives: at the top dose activity, positive = re-replication, actives largely listed as activators; 350,000 tested, 2.9% active; AID 624296, 2012; further: % of control where 0% means no effect; nearly all actives have a fitted effect of over 50% in size
# Starred values were filed as active, the others as inactive; i = inactive; u = inconclusive; x = no result shown; ! = repeats disagree; [ ] = remark or other dose. The call rests on the fitted dose curve; in most records, active means well fitted curve in the direction sought with a large enough effect; inconclusive means small, poorly fitted or top-dose-only effect, or another doubt; inactive means no such curve, though single readings can be large; an effect the other way counts as inactive or inconclusive. Potency means the concentration at half of the fitted maximal effect.
SMILES,RORgamma inh,KB-3-1 tox,Gal4-VP16 FLuc,KB-V1 MDR tox,SW480 rerep,MCF10A rereplic
COc1cc(OC)c(OC)cc1C=O,3.8%,i,2.7%,i,0.8%,1.0%
N=Cc1c(O)n(-c2ccc(C34CC5CC(CC(C5)C3)C4)cc2)c(=O)[nH]c1=O,-21.0%,i,-3.0%,i,3.26µM*,5.0%
Cn1c(=O)n(C)c2cc(CNCCc3ccccc3)ccc21,x,i,x,i,x,x
CCOC(=O)C1(c2ccccc2)CCN(CCC(=O)Nc2ccc(OC)cc2)CC1,x,i,x,i,x,x
CCOC(=O)[C@]12Cc3ccc(C)cc3[C@H]1N(C1CCCCC1)C(=O)c1ccccc12,x,1.16µM*,x,2.31µM*,x,x
CCOP(=S)(OCC)Oc1cc(C)nc(N(CC)CC)n1,0.3%,x,-0.2%,x,x,x
O=C(Nc1cccc(F)c1)N1CCCC2(CCN(C(=O)Oc3ccccc3)CC2)C1,20.6%,x,5.9%,x,x,x
CCON=O,-7.4%,x,4.2%,x,0.944µM*,-0.5%
COC(=O)C1=C(c2cc3ccccc3o2)C[C@@H]2CC[C@H]1N2C(=O)NC(C)C,x,i,x,i,10.3µM*,14.7%
COc1cc2c(cc1/C=C/[N+](=O)[O-])OCO2,7.94µM*,u,u,i,u,u
CCCCCn1c(=O)c(C(=O)NCc2ccc(Cl)cc2)c(O)c2ccccc21,10µM*,u,12.6µM*,i,-28.4%,1.5%
CN1CCCC2(CCN(C(=O)Oc3ccccc3)CC2)C1,2.6%,x,-4.4%,x,x,x
Cc1ccc(NC(=O)c2snnc2C)cc1Cl,10.8%,u,21.5%,10.3µM*,1.7%,1.4%
CCOC(=O)[C@]12Cc3ccc(C)cc3[C@H]1N(C1CCCCC1)C(=O)c1cc(OC)ccc12,x,u,x,4.61µM*,x,x
Cl/C=C\Cl,-1.2%,x,-1.3%,x,x,x
CCCCC(CC)COC(=O)c1ccc(C(=O)OCC(CC)CCCC)c(C(=O)OCC(CC)CCCC)c1 (stereo not drawn),0.9%,x,-16.4%,x,x,x
CCOC(=O)[C@]12Cc3cc(Cl)ccc3[C@H]1N(C)C(=O)c1cc(OC)ccc12,x,2.59µM*,x,4.11µM*,x,x
C[C@H]1[C@@H](OS(=O)(=O)O)C[C@@H]2C[C@H]([C@@H](O)c3cc(=O)[nH]c(=O)[nH]3)NC3=NC[C@H]1N32,x,1.03µM*,x,2.06µM*,u,u
O=Cc1cn(Cc2ccc(Br)cc2)c2ccccc12,39.9%,10.3µM*,-5.5%,u,-4.5%,6.3%
C=CCn1c(O)c(C(CC)=NCCC2=CCCCC2)c(=O)[nH]c1=O,16.9%,i,-15.2%,8.91µM*,-20.1%,13.8%
CCOC(=O)c1c(C=O)c2ccccc2n1Cc1ccccc1,-5.1%,u,3.0%,20.6µM*,u,u
CCCCCN1C(=O)c2ccccc2[C@@]2(C(=O)OCC)Cc3cc(Cl)ccc3[C@@H]12,x,u,x,i,x,x
CCCCCn1c(=O)c(C(=O)Nc2cnccn2)c(O)c2ccccc21,4.0%,u,1.9%,16.4µM*,24.6%,16.4µM*
CC(C)C[C@H]1CN([C@@H](CC(C)C)CN2CCCC2CN2C(=S)NC[C@@H]2Cc2ccc(O)cc2)C(=S)N1CC1CCCCCC1 (stereo partly drawn),x,u,x,u,-35.7%,u
CCN(CC)c1ccc(CNCCc2ccccc2F)cc1,-5.9%,u,-3.1%,20.6µM*,7.3%,u
SMILES,RORgamma inh,KB-3-1 tox,Gal4-VP16 FLuc,KB-V1 MDR tox,SW480 rerep,MCF10A rereplic
COC(=O)C1=C(c2cc3ccccc3o2)C[C@@H]2CC[C@H]1N2C(=O)N1CCOCC1,x,5.8µM*,x,23.1µM*,u,u
NS(=O)(=O)c1cc([C@@]2(O)NC(=O)c3ccccc32)ccc1Cl,-6.9%[2.98 µM],x,-5.5%[17 µM],x,-3.9%[20.6 µM],0.1%[20.6 µM]
O=C1CC[C@@]2(O)C3Cc4ccc(O)c5c4C2(CCN3CC2CC2)[C@H]1O5 (stereo partly drawn),15.4%[10 µM],x,2.0%,x,-8.7%,-3.6%
CN(C)CC(C(=O)Cc1ccccc1)c1ccccc1 (stereo not drawn),x,8.2µM*,x,u,4.61µM*,13µM*
CC/C(=N\NC(=S)Nc1ccccc1)c1c(O)[nH]c(=O)[nH]c1=O,5.62µM*,i,u,i,-3.6%,-7.1%
CC1Oc2cc3c(-c4c(O)cc(O)c5c(O)c6c(cc45)OC(C)C(C)C6=O)c(O)cc(O)c3c(O)c2C(=O)C1C (stereo not drawn),3.98µM*,u,u,u,13µM*,-1.2%
Cc1ccc(N2C(=O)NC(=O)/C(=C\C=C\c3ccco3)C2=O)cc1C,12.6µM*,u,7.08µM*,u,u,5.8µM*
O=C1OC(c2ccc(O)c(S(=O)(=O)O)c2)(c2ccc(O)c(S(=O)(=O)O)c2)c2c(Br)c(Br)c(Br)c(Br)c21,-4.6%,x,-7.7%,x,-2.3%,-5.5%
N#CC1=C(N)Oc2c(c(=O)sc3ccccc23)C1c1ccncc1 (stereo not drawn),u,u,-9.9%,i,13µM*,20.6µM*
CC/C(CC(c1ccccc1)c1c(O)c2ccccc2oc1=O)=N\NC(N)=S (stereo not drawn),10µM*,u,u,i,22.3%,u
CCCCCCCCCCCCCCC[C@@H](O)[C@@H](N)COP(=O)(O)O,-1.2%,x,4.0%,x,x,x
Cc1nn(C(C)(C)C)c(C)c1/C=N/OC(=O)Nc1ccc(Cl)c(Cl)c1,0.224µM*,i,1µM*,i,-21.9%,5.0%
O=C1NC(=O)N(CCc2ccc(F)cc2)C(=O)/C1=C\C=C\c1ccccc1,-2.6%,16.4µM*,-5.1%,14.6µM*,14.2%,4.11µM*
O=c1[nH]c2ccccc2n1C1CCN(CCCC(c2ccc(F)cc2)c2ccc(F)cc2)CC1,u,u,u,11.6µM*,-17.4%,u
Nc1ccc2nc3c(c(Cl)c2c1)CCCC3,-15.5%,u,u,u,u,16.4µM*
Clc1cc(Cl)c(Cl)c(Cl)c1,13.8%,x,-15.7%,x,x,x

# Screens (PubChem)
